For part of these data: Potency and affinity values are given separately.
How the values were obtained:
[1] = biological target: Protein translocase subunit SecA (Escherichia coli (strain K12)) (UniProt P10408); experiment: Assay to Identify E. coli SecA ATPase Inhibitors; type: functional; parameters: scale not given: direction of the effect not stated beside the values; settings: 30 µM
[2] = biological target: T1, Ubiquitin-activating enzyme e1, putative (Leishmania donovani (strain BPK282A1)) (UniProt E9BSI1); experiment: Leishmania donovani Ubiquitin Activating Enzyme (LdE1); type: functional; parameters: scale not given: direction of the effect not stated beside the values; settings: 30 µM
T1 sequence (whole entry): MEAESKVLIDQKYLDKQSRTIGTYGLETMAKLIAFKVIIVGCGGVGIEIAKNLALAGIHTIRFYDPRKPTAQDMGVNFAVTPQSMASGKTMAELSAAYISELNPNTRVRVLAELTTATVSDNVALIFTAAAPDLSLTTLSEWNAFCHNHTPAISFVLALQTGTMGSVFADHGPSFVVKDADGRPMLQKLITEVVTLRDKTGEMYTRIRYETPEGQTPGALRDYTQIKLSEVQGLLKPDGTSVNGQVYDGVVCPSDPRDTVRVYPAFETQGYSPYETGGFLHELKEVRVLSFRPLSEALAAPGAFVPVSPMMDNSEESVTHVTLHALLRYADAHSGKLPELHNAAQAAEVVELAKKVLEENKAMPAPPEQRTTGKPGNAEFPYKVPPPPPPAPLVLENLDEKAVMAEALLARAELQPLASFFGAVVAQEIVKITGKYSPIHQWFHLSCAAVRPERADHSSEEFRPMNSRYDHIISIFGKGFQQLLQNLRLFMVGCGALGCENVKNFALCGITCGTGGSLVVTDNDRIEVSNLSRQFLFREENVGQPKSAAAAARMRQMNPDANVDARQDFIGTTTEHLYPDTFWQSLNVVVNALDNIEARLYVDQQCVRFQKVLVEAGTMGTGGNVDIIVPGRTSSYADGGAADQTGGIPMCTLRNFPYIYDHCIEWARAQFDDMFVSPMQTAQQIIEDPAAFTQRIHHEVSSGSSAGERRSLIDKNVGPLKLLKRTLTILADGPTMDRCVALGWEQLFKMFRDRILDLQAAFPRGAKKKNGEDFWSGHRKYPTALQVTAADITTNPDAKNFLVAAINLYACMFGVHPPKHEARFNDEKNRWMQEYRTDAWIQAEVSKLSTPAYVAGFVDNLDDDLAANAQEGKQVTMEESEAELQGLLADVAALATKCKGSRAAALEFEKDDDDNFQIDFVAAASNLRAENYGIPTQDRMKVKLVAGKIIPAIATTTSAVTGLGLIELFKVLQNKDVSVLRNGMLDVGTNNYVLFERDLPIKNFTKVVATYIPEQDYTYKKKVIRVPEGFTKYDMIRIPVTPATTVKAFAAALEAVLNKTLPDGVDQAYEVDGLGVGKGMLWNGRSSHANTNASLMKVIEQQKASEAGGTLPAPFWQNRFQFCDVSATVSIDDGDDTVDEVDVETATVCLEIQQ

[3] = biological target: AMP-activated protein kinase, AMPK (Homo sapiens) (UniProt P54646+O43741+P54619+Q9UGJ0+Q9Y478+Q13131+Q9UGI9); experiment: AMP-dependent Kinase enzyme assay. An in vitro enzyme assay that detects ADP turnover that is directly proportional to AMPK activity. This uses naive AMPK that is activated during the assay with MK-8722; type: functional; parameters: scale not given: direction of the effect not stated beside the values; settings: 30 µM
[4] = biological target: Sialic acid-binding Ig-like lectin 9 (Homo sapiens) (UniProt Q9Y336); experiment: Hs-Siglec9 ALPHAscreen SOP 20170721; parameters: scale not given: direction of the effect not stated beside the values; settings: 10 µM
Sequence of Sialic acid-binding Ig-like lectin 9 (Homo sapiens) (Q9Y336 whole entry): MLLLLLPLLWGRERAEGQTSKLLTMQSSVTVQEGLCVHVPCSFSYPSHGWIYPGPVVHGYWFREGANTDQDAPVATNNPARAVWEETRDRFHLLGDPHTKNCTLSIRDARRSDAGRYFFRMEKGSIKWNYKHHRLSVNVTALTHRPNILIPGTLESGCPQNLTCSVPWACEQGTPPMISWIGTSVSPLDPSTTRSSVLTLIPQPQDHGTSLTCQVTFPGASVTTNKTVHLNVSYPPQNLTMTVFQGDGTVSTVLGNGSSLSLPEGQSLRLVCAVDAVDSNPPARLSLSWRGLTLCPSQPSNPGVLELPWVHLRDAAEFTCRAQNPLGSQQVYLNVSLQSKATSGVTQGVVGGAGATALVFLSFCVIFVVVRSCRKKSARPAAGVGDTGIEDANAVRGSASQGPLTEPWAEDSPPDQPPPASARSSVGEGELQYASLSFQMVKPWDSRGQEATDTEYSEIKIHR

Trypanosoma cruzi = experiment: Trypanosoma cruzi phosphomannomutase and mannose-1-phosphate guanylyltransferase assay; type: functional; parameters: scale not given: direction of the effect not stated beside the values; settings: 10 µM
[5] = biological target: T2, Arginase-2, mitochondrial (Homo sapiens) (UniProt P78540); experiment: in vitro enzyme assay to detect the production of urea directly proportional to the activity of Arginase II; type: functional; parameters: scale not given: in the data most compounds retested in dose-response had high values
T2 sequence (whole entry): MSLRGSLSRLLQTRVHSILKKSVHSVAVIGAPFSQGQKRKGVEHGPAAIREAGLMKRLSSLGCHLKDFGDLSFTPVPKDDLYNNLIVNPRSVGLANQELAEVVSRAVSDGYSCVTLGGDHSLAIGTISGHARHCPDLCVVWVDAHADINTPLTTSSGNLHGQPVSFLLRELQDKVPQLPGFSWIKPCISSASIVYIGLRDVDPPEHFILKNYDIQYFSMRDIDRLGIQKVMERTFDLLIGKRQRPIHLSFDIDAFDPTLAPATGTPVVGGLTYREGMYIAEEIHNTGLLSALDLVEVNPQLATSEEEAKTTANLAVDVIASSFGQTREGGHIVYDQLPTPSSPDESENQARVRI

[6] = biological target: T3, Proteasome subunit beta (Trypanosoma cruzi) (UniProt O96673); experiment: Trypanosoma cruzi proteasome chymotrypsin-like activity (TcProtChymo) assay.; type: functional; parameters: scale not given: in the data most compounds retested in dose-response had high values; settings: 9.37 µM
T3 sequence (whole entry): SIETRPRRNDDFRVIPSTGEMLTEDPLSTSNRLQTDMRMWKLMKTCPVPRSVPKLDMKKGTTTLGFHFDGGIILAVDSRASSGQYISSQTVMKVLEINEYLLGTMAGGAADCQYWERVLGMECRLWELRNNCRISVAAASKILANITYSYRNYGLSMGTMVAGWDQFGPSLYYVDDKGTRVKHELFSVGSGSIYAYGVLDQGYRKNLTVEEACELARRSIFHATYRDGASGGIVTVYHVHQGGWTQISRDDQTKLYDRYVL

Homo sapiens = species: Homo sapiens; experiment: To identify inhibition of the IFN signalling (Jak-Stat) pathway via expression of an eGFP reporter gene under the control of an IFN-stimulated response element (ISRE) containing MxA promoter.; type: functional; parameters: scale not given: direction of the effect not stated beside the values; settings: 30 µM
[7] = biological target: T4, Tyrosyl-tRNA synthetase, putative (Trypanosoma cruzi (strain CL Brener)) (UniProt Q4DSP6); experiment: Trypanosoma cruzi tyrosyl tRNA synthetase (TcYRS) _High Tyrosine SOP; type: functional; parameters: scale not given: in the data most compounds retested in dose-response had high values; settings: 30 µM
T4 sequence (whole entry): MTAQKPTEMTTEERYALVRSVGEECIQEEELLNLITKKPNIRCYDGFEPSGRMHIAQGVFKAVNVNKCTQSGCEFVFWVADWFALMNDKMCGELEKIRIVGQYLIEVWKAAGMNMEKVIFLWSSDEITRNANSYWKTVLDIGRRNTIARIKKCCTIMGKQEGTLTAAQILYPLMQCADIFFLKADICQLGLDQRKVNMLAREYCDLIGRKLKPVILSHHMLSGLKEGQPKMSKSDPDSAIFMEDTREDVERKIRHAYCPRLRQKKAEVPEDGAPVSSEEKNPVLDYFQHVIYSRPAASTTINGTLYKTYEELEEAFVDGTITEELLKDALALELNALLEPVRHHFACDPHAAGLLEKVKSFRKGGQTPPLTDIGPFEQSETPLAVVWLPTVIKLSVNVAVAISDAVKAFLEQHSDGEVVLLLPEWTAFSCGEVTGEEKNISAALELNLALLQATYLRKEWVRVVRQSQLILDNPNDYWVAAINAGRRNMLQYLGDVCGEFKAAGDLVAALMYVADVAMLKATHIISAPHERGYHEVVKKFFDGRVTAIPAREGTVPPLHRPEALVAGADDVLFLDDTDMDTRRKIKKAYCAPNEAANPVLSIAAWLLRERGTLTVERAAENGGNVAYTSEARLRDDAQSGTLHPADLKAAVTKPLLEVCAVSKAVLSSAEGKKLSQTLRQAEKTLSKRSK

[8] = biological target: T4, Tyrosyl-tRNA synthetase, putative (Trypanosoma cruzi (strain CL Brener)); experiment: Trypanosoma cruzi tyrosyl tRNA synthetase (TcYRS) SOP; type: functional; parameters: scale not given: direction of the effect not stated beside the values; settings: 30 µM
[9] = biological target: Chromo domain-containing protein 1 (Saccharomyces cerevisiae (strain ATCC 204508 / S288c) (Baker's yeast)) (UniProt P32657); experiment: ScCHD-1 Enzyme Inhibition Assay; type: functional; parameters: scale not given: in the data most compounds retested in dose-response had high values; settings: 30 µM
Sequence of Chromo domain-containing protein 1 (Saccharomyces cerevisiae (strain ATCC 204508 / S288c) (Baker's yeast)) (P32657 whole entry, the tested form may be a part): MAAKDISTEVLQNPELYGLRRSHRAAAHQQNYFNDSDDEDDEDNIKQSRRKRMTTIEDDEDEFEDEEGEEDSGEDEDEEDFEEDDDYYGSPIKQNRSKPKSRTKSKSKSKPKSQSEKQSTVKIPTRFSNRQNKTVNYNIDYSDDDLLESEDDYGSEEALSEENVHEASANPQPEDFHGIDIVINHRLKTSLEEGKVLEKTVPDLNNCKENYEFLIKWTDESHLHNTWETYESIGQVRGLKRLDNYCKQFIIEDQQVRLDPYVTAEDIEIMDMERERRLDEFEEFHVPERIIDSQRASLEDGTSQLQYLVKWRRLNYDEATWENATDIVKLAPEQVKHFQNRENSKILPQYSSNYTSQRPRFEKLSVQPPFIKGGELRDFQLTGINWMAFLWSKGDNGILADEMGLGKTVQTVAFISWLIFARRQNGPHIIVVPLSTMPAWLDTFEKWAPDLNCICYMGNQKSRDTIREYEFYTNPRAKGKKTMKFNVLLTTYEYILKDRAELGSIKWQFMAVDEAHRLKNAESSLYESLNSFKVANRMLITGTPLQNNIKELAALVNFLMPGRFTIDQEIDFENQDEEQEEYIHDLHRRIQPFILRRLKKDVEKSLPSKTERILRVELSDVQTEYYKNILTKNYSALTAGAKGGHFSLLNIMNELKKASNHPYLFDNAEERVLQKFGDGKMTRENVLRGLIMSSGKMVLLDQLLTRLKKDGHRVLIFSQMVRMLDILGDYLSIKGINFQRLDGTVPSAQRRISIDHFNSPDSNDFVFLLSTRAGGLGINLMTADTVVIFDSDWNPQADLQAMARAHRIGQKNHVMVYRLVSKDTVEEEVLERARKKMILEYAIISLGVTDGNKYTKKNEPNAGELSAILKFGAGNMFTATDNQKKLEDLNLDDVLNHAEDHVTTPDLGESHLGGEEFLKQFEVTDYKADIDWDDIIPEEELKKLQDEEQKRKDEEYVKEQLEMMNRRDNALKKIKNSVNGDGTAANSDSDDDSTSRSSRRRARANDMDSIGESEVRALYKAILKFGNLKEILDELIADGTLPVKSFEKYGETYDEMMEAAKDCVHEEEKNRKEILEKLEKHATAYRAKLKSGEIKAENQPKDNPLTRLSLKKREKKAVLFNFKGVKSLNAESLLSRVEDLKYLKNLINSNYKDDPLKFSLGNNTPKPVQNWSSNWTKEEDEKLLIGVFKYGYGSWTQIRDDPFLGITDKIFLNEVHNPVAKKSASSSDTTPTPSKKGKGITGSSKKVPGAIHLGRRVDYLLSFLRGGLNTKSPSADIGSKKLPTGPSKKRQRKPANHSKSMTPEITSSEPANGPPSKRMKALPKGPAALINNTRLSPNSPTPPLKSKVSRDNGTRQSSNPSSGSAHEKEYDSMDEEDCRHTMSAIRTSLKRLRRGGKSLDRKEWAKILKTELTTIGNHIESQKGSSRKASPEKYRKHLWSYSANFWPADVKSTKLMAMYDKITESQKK

[10] = biological target: T5, Methionyl-tRNA synthetase, putative (Leishmania donovani (strain BPK282A1)) (UniProt E9BF75); experiment: Leishmania donovani Methionine tRNA synthetase (LdMetRS):v7. Dose response assay; type: functional; parameters: conc 80 nM, time 150 minutes
T5 sequence (whole entry): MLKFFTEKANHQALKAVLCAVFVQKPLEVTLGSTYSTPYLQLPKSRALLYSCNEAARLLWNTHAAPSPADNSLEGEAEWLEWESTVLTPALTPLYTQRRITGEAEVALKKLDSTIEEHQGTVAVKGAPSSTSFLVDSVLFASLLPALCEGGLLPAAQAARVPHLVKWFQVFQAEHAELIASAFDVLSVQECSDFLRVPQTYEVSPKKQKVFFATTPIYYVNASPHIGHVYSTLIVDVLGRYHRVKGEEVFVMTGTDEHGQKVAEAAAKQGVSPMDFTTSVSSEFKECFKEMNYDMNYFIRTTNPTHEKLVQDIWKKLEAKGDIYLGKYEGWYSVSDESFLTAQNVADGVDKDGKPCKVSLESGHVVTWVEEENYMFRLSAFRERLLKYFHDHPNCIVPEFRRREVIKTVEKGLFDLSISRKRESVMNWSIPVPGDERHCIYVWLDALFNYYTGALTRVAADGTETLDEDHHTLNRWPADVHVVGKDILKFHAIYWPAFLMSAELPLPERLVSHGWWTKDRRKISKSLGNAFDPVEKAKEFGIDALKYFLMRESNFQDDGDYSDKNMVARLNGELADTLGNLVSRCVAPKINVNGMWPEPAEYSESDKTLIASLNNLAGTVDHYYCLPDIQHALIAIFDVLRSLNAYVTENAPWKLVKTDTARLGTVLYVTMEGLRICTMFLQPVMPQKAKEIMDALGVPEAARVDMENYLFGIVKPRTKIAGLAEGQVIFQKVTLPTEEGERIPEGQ

Sequence of Protein translocase subunit SecA (Escherichia coli (strain K12)) (P10408 whole entry): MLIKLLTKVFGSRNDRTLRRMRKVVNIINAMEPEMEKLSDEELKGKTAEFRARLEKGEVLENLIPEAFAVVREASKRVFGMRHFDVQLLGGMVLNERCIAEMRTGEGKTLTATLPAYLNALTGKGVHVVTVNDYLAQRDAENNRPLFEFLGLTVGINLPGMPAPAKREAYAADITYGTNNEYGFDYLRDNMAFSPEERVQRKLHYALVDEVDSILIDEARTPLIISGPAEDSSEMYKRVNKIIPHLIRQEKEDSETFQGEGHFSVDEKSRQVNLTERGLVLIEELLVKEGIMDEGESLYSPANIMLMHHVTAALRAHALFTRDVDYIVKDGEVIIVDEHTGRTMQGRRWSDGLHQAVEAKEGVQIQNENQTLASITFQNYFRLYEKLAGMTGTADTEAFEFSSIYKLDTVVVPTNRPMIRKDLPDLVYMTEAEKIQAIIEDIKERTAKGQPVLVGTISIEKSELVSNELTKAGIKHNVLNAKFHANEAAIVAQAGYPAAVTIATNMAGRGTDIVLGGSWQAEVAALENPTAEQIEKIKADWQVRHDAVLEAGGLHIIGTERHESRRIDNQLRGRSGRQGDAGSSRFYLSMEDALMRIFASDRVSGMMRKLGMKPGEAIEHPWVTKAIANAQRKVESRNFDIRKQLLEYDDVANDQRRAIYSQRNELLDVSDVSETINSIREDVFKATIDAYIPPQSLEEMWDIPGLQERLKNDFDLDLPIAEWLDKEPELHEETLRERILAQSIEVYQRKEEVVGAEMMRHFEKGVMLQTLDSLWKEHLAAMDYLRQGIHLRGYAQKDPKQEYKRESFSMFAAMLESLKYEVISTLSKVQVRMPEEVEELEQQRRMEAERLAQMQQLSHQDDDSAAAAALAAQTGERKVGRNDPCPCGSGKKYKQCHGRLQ

Q: `CN(Cc1ccccn1)C1CC2(CCN(Cc3cccnc3)CC2)C1` was tested. Which Percent Effect [1] did it give?
A: -7.24%

Q: And the Percent Effect [2]?
A: 13.3%

Q: What about the Percent Effect [3] of the same compound?
A: 5.22%

Q: What about the Percent Effect [4] of the same compound?
A: -6.34%

Q: What about the Percent Effect (Trypanosoma cruzi) of the same compound?
A: -10%

Q: What about the Percent Effect ([5]; 30 µM) of the same compound?
A: -2.7%

Q: And the Percent Effect ([5]; 33.3 µM)?
A: 0.233%

Q: And the Percent Effect [6]?
A: 9.6%

Q: What about the Percent Effect (Homo sapiens) of the same compound?
A: 10.9%

Q: And the Percent Effect [7]?
A: 4.25%

Q: And the Percent Effect [8]?
A: 11.5%

Q: What about the Percent Effect [9] of the same compound?
A: -7.41%

Q: Which results are given for `Cn1cnnc1C1CCN(c2cncc(-n3cccn3)n2)CC1`?
A: PXC50 ([10]; MAX_EFFECT 4.275534442): < 4; PXC50 ([10]; MAX_EFFECT 11.79577465): < 4; Percent Effect [1]: -2.06%; Percent Effect [2]: 8.11%; Percent Effect [3]: -2.17%; Percent Effect [4]: -0.628%; Percent Effect (Trypanosoma cruzi): 0.781%; Percent Effect ([5]; 33.3 µM): 2.92%; Percent Effect [6]: 13.8%; Percent Effect (Homo sapiens): -3.56%; Percent Effect [7]: 5.94%; Percent Effect [8]: 8.54%; Percent Effect [9]: -8.65%

Q: With `FC1(F)CCN(Cc2ccncc2)CC12CCN(Cc1ccccn1)C2` (stereo not drawn) as the compound, how does the PXC50 ([10]; MAX_EFFECT 4.275534442) read?
A: < 4

Q: And the PXC50 ([10]; MAX_EFFECT 11.44366197)?
A: < 4

Q: What about the Percent Effect [1] of the same compound?
A: -7.03%

Q: And the Percent Effect [2]?
A: 0%

Q: What about the Percent Effect [3] of the same compound?
A: -0.894%

Q: And the Percent Effect [4]?
A: 2.49%

Q: And the Percent Effect (Trypanosoma cruzi)?
A: -5.96%

Q: And the Percent Effect ([5]; 33.3 µM)?
A: 0.319%

Q: And the Percent Effect [6]?
A: 5.35%

Q: What about the Percent Effect (Homo sapiens) of the same compound?
A: 17.3%

Q: What about the Percent Effect [7] of the same compound?
A: -3.24%

Q: What about the Percent Effect [8] of the same compound?
A: -5.13%

Q: And the Percent Effect [9]?
A: -2.99%

Q: For `CCC(C(=O)NCc1ccncc1)N(c1cccc(C)c1)S(C)(=O)=O` (stereo not drawn), which Percent Effect [1] is on record?
A: -2.54%

Q: And the Percent Effect [2]?
A: 2.67%

Q: And the Percent Effect [3]?
A: 0.78%

Q: What about the Percent Effect [4] of the same compound?
A: 9.85%

Q: What about the Percent Effect (Trypanosoma cruzi) of the same compound?
A: 5.16%

Q: What about the Percent Effect ([5]; 30 µM) of the same compound?
A: 10.3%

Q: What about the Percent Effect ([5]; 33.3 µM) of the same compound?
A: 9.38%

Q: And the Percent Effect [6]?
A: 7.32%

Q: What about the Percent Effect (Homo sapiens) of the same compound?
A: 18.8%

Q: What about the Percent Effect [7] of the same compound?
A: 2.73%

Q: What about the Percent Effect [8] of the same compound?
A: 13.6%

Q: What about the Percent Effect [9] of the same compound?
A: -7.66%

Q: With `Cc1ccccc1C1(CNc2nnc(C)c(C)c2C#N)CCOCC1` as the compound, how does the PXC50 ([10]; MAX_EFFECT 12.82660333) read?
A: < 4

Q: And the PXC50 ([10]; MAX_EFFECT 19.54225352)?
A: < 4

Q: What about the Percent Effect [1] of the same compound?
A: -3.65%

Q: And the Percent Effect [2]?
A: 0%

Q: What about the Percent Effect [3] of the same compound?
A: -11.2%

Q: And the Percent Effect [4]?
A: 2.86%

Q: And the Percent Effect (Trypanosoma cruzi)?
A: -0.193%

Q: And the Percent Effect ([5]; 33.3 µM)?
A: -0.952%

Q: And the Percent Effect [6]?
A: 9.31%

Q: What about the Percent Effect (Homo sapiens) of the same compound?
A: 19.4%

Q: What about the Percent Effect [7] of the same compound?
A: 2.65%

Q: And the Percent Effect [8]?
A: 0%

Q: What about the Percent Effect [9] of the same compound?
A: -3.83%
